# Data taken from PubChem BioAssay AID1626 (SRMLSC, 2009).
# The campaign covered roughly 220,000 compounds. About 2,000 (0.91%) were called active. Roughly 2% stayed inconclusive and do not appear here. These entries were drawn from the full list. Measured potencies and affinities stand elsewhere. Values without a mark were called inactive. Rule as the data show it: inconclusive = inhibition above about 80% without an active follow-up result; inactive = below that; test concentration not stated here.
# Test: M. tuberculosis H37Rv growth inhibitors, H37Rv strain (AID 1626);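 also: bacteria incubated seven days before Alamar blue readout; 0% = bacteria only wells and 100% = bacteria with antibiotic wells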
# Conditions: hits give high values, concentration not given here
row,SMILES,inhibition [%]
1,Cc1ccc2oc3c(c(=O)c2c1)C(c1cccc(Br)c1)N(Cc1ccco1)C3=O (stereo not drawn),1.98
2,O=C1c2oc3ccccc3c(=O)c2C(c2cccc(Br)c2)N1Cc1ccco1 (stereo not drawn),1.43
3,CN1CCN(C(=S)c2cn(CCOc3ccccc3)c3ccccc23)CC1,13
4,Cc1cc(N/C=C(\C#N)S(=O)(=O)c2ccccc2Cl)nc(C)n1,-9.07
5,COc1cc2c3c(c1)C(C)=CC(C)(C)N3C(=O)C2=O,-3.11
6,CC1=CC(C)(C)N2C(=O)C(=Nc3ccc(O)cc3)c3cccc1c32,3
7,CC(=O)N/C(=C\c1cccc([N+](=O)[O-])c1)C(=O)NC1CCCCC1,-0.9
8,CCN(CC)S(=O)(=O)c1ccc(/C=C/C(=O)O)cc1,-3.16
9,CS(=O)(=O)N(Cc1ccccc1)c1ccc(C(=O)NCC2CCCO2)cc1 (stereo not drawn),-13.4
10,CCn1c(/C=C/c2ccccc2[N+](=O)[O-])nc2ccccc2c1=O,2.98
11,CCn1c(/C=C/c2cccc([N+](=O)[O-])c2)nc2ccccc2c1=O,-7.86
12,Cc1ccc(NC(=O)CCNC(=O)c2ccco2)cc1,3.05
13,COc1ccc(NCc2nnc(SCC(=O)NNC(=O)c3ccc(C)cc3)n2C)cc1,-19.4
14,COc1ccc(N2CCN(c3oc(COc4ccccc4)nc3C#N)CC2)cc1,-5.04
15,CCN1CCN(c2oc(COc3ccc(-c4ccccc4)cc3)nc2C#N)CC1,10.7
16,O=S(=O)(c1ccc2oc(=S)[nH]c2c1)N1CCCCC1,-5.83
17,CCC(C)[C@H](NC(=O)NCc1ccc(S(N)(=O)=O)cc1)C(=O)OC (stereo partly drawn),6.6
18,Cn1cnc2c1c(=O)n(Cc1ccccc1)c(=O)n2C,-6.11
19,c1ccc(-c2cc3c(N4CCN(c5ncccn5)CC4)ncnc3s2)cc1,-0.33
20,c1ccc(-c2cc3c(N4CCCC4)ncnc3s2)cc1,2.65
21,CN1CCN(c2ncnc3sc(-c4ccccc4)cc23)CC1,0.51

row,SMILES,inhibition [%]
1,Oc1ccc(N2CCN(c3ncnc4sc(-c5ccccc5)cc34)CC2)cc1,69.8
2,O=C(NCCN1CCOCC1)N1CCOCC1,-3.24
3,COc1ccc(Cl)cc1NC(=O)c1ccccc1C,4.11
4,Cc1cc(C)c2nc(SC(C)C#N)cc(C)c2c1 (stereo not drawn),9.89
5,O=C(CN(Cc1ccco1)C(=O)c1ccccc1)Nc1ccc(Cl)c(Cl)c1,0.53
6,O=C(Nc1ccccc1)C12CC3CC(C1)CC(n1cnc([N+](=O)[O-])n1)(C3)C2,3.45
7,O=C(Nc1cccc([N+](=O)[O-])c1)C12CC3CC(C1)CC(n1cnc([N+](=O)[O-])n1)(C3)C2,3.76
8,O=C1c2ccsc2SCCN1Cc1ccccc1Cl,8.66
9,COCCNC(=O)/C(C#N)=C\c1ccc(CNC(=O)C(=O)Nc2ccc(C)c(C)c2)o1,-19
10,CCC(=O)N1CCc2cc(S(=O)(=O)CCC(=O)NCc3ccco3)ccc21,-7.3
11,O=C(c1ccc2ccccc2c1)C1CCCN(C(=O)CCn2cnnn2)C1 (stereo not drawn),3.36
12,Cn1ccnc1C(O)c1ccccc1 (stereo not drawn),6.73
13,COc1ccc(C(O)c2nccn2C)cc1 (stereo not drawn),4.48
14,O=C(NN1C(=O)C2C(C1=O)C1C=CC2C12CC2)c1ccc(Cl)cc1 (stereo not drawn),7.63
15,Cc1ccc(NS(=O)(=O)c2cccc([N+](=O)[O-])c2)nc1,2.81
16,O=C(c1ccco1)N1CCN(c2nnc(-c3ccccc3)c3ccccc23)CC1,1.18
17,CCc1nc(N2CCN(C(=O)c3ccccc3)CC2)c(C#N)c2c1COC(C)(C)C2,-3.57
18,CC(C)C(=O)N1CCN(c2nc(-c3ccccc3)c3c(c2C#N)CCCC3)CC1,7.25
19,Cc1ccc(-c2nnc(N3CCN(C(=O)CN4CCOCC4)CC3)c3ccccc23)cc1,0.29
20,CC1(C)Cc2c(C#N)c(N3CCN(C(=O)c4ccco4)CC3)nc(Cc3ccccc3)c2CO1,-5.53
21,CCC(=O)N1CCN(c2nc(-c3ccccc3)c3c(c2C#N)CCCC3)CC1,6.35

row,SMILES,inhibition [%]
1,O=C(/C=C/c1ccc(Br)cc1)NCc1cccs1,8.29
2,Cc1cc(C)cc(N2C(=O)CSC2c2cccs2)c1 (stereo not drawn),-1.33
3,O=C(O)c1sccc1SCc1ccc(Cl)c(Cl)c1,-2.78
4,O=C(CNS(=O)(=O)c1cccc(Cl)c1)Nc1ccc(-c2nc3ccccc3s2)cc1,1.91
5,O=C1[C@@H]2[C@H](C(=O)N1Cc1cccnc1)[C@H]1C=C[C@@H]2C1,4
6,COc1ccc(NC(=O)NCCCN2CCC(Cc3ccccc3)CC2)cc1,-4.94
7,C#C[C@]1(O)CCC2C3CCC4=Cc5oncc5CC4(C)C3CCC21C (stereo partly drawn),3.82
8,CCOC(=O)c1sc(N2N=C(C)C(N=Nc3cccc(C)c3)C2=O)nc1C (stereo not drawn),57.3
9,NCCOc1cnn(-c2ccccc2Cl)c(=O)c1Cl,0.22
10,COc1ccc(NC(=O)N2CCCC(c3nc(-c4ccc(C(C)C)cc4)no3)C2)cc1 (stereo not drawn),10.7
11,Cn1c(-c2ccc3c(c2)OCO3)cnc1NCc1ccc(Cl)cc1,-3.22
12,Cn1c(-c2ccc3c(c2)OCO3)cnc1NCc1ccccc1,-5.95
13,CC(C)C[C@H](NC(=O)c1nc[nH]c1C(=O)NCc1ccccc1)C(=O)OCc1ccccc1,-9.88
14,O=S(=O)(c1ccc(-n2cnnn2)cc1)N1CCC(N2CCCCC2)CC1,0.43
15,CC(C)CNC(=O)NC(=O)COC(=O)c1cccc(NS(=O)(=O)c2ccc(F)c(F)c2)c1,27.8
16,Cc1cc(C)n2c(=S)[nH]nc2n1,-1.62
17,CCCC(=O)NC(C)c1nc2ccccc2n1CC (stereo not drawn),1.48
18,O=C(Nc1ccc(Cl)cc1)NC1CCCCC1,-3.67
19,O=C(Nc1ccc(F)c(F)c1)NC1CCCCC1,-11.3
20,Cc1ccc(NC(=O)C2CCN(C(=O)NC3CCCCC3)CC2)cc1Cl,7.5
21,CC(C)c1ccc(NC(=S)NC2CCCCCC2)cc1,-13.8
